Experimental data taken from PubChem BioAssay.
Active and inactive are the calls of the source. Unless noted, the rule behind the calls is not given here.

Columns and labels:
[1] = resazurin metabolic signal in HepG2 cells – cell-based, resazurin fluorescence, 24 h, PK04 Diversity Set, profiling panel (AID 1172); settings: HepG2 viability, higher = more signal
[2] = budding yeast growth changes without added modifier – OD600, strain BY4716, 24 h, basal condition, primary screen (AID 1173); settings: S. cerevisiae BY4716 growth, OD600, 24 h; higher = more signal, called active from +8 up or from −8 down
[3] = viability profiling in MM1S myeloma cells – cell-based, resazurin fluorescence, basal, 24 h, PK04 Diversity Set, profiling panel (AID 1174); settings: higher = more signal, called active from +8 up or from −8 down;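 note: MM1S multiple myeloma cell line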
[4] = target: Dihydroorotate dehydrogenase (quinone), mitochondrial (Plasmodium falciparum (isolate 3D7)) (UniProt Q08210); assay: inhibition of P. falciparum DHODH – biochemical, C-terminal His tag, absorbance 600 nm, primary screen (AID 1175); settings: PfDHODH enzyme, DCIP absorbance 600 nm; higher = more signal, called active from +8 up or from −8 down;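 note: recombinant parasite enzyme with a five histidine tag at its C terminus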
[5] = inhibition of PAO1 biofilm formation – strain PAO1, LB-PBS medium, absorbance 600 nm, primary screen (AID 1176); settings: P. aeruginosa PAO1 growth/biofilm, A600, 12 h; higher = more signal
[6] = growth modulation of vineyard yeast isolate – strain RM11-1a, OD600, basal, 24 h, primary screen (AID 1177);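 note: cultures grown under basal conditions with no added stressor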; settings: S. cerevisiae RM11-1a growth, OD600, 24 h; higher = more signal, called active from +8 up or from −8 down
[7] = growth of efflux-deficient E. coli DRC39 – strain DRC39, OD650, 24 h, E. coli filamentation inducers, primary screen (AID 1178);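 note: growth measured as culture turbidity by optical density at 650 nm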; settings: E. coli DRC39 acrAB, higher = more signal, called active from +8 up or from −8 down
[8] = growth of efflux-deficient E. coli DRC39 – strain DRC39, OD650, 48 h, E. coli filamentation inducers, primary screen (AID 1179);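 note: screen aims at cell division blockers that make cells filament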; settings: E. coli DRC39 delta-acrAB growth, higher = more signal, called active from +8 up or from −8 down
[9] = viability profiling in RPMI8226 myeloma cells – cell-based, resazurin fluorescence, basal, 24 h, PK04 Diversity Set, profiling panel (AID 1180); settings: higher = more signal;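 note: RPMI8826 multiple myeloma cell line at 5000 cells per well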
[10] = target: E3 ubiquitin-protein ligase XIAP (Homo sapiens) (UniProt P98170); assay: small molecules binding XIAP protein – biophysical, small-molecule microarray, fluorescence 635 nm, primary screen (AID 1181); settings: higher = more signal;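 note: score merges 667 nm emission and signal to noise over triplicate slides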
[11] = test system: XIP peptide (Xip251-270) binding; assay: XIP fragment 251-270 binding compounds – biochemical, small-molecule microarray, fluorescence 635/667 nm, 0.1 µg/mL protein, primary screen (AID 1182); settings: fluorescent protein binding, 635 nm, higher = more signal, called active from +8 up or from −8 down
XIP peptide (Xip251-270) = assay: compounds binding XIP fragment 251-270 – biochemical, small-molecule microarray, fluorescence 635/667 nm, 0.5 µg/mL protein, primary screen (AID 1183); settings: fluorescence 635 nm, higher = more signal
[12] = blood-stage malaria parasite viability loss – strain 3D7, DAPI fluorescence, 100 nL, primary screen (AID 1184);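 note: parasites grown inside human red blood cells in medium with human serum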; settings: P. falciparum 3D7 growth, 3 d, higher = more signal
[13] = target: Homeobox protein Hox-A13 (Mus musculus) (UniProt Q62424); assay: disruptors of Hoxa13 oligonucleotide interaction – biochemical, fluorescence polarization, labeled oligonucleotide, primary screen (AID 1185); settings: Hoxa13:DNA binding, 15 min, higher = more signal, called active from +8 up or from −8 down
[14] = blockers of DNA damage checkpoint Chk1 activation – imaging, HeLa, hydroxyurea, phospho-Chk1 antibody, percent positive cells, primary screen (AID 1186); settings: hydroxyurea-induced phospho-Chk1 immunofluorescence imaging, higher = more signal
[15] = blockers of DNA damage checkpoint Chk1 activation – imaging, HeLa, hydroxyurea, phospho-Chk1 nuclear intensity, primary screen (AID 1187); settings: hydroxyurea-induced phospho-Chk1 immunofluorescence imaging, higher = more signal

Chain of E3 ubiquitin-protein ligase XIAP (Homo sapiens) (P98170 whole entry, looked up, the tested form may be a part): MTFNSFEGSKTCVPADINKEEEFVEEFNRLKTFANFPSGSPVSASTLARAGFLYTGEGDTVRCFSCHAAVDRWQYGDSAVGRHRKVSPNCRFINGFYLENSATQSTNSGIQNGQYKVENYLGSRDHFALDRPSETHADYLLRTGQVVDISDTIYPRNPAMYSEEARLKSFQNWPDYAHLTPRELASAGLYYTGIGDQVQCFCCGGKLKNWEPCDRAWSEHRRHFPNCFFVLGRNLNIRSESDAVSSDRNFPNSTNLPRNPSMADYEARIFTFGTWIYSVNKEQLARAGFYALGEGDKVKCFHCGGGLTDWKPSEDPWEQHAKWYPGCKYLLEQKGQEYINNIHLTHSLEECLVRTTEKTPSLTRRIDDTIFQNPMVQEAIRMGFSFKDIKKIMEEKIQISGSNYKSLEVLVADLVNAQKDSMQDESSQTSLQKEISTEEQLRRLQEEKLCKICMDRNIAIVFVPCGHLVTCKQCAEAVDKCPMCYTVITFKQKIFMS
Chain of Dihydroorotate dehydrogenase (quinone), mitochondrial (Plasmodium falciparum (isolate 3D7)) (Q08210 whole entry, looked up): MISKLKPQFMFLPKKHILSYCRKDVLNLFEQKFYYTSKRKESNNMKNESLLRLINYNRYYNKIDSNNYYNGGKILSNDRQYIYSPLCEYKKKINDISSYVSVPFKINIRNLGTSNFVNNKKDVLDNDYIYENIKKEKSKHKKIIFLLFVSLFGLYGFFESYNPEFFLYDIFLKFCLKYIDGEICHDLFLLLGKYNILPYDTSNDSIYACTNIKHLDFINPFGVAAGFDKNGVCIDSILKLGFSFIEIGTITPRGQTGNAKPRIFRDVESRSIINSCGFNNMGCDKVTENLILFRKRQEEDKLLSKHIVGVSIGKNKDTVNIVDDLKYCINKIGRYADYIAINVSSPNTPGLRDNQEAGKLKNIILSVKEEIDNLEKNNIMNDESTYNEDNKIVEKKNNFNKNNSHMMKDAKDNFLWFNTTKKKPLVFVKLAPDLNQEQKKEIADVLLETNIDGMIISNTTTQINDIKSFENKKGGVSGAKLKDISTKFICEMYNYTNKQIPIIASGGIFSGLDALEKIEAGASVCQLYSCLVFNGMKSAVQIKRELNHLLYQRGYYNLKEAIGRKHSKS
Chain of Homeobox protein Hox-A13 (Mus musculus) (Q62424 whole entry, looked up): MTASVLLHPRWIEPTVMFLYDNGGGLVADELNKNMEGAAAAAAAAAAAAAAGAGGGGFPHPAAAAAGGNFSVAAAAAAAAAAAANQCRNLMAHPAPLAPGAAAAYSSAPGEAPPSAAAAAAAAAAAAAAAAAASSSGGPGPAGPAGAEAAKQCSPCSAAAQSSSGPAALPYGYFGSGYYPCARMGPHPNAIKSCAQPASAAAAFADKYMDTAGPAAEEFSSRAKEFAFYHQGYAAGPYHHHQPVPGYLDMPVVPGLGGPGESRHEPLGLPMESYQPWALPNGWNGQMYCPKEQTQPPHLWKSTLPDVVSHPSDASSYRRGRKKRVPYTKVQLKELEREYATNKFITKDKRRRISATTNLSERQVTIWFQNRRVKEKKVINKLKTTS

Row | Compound | z-score [1] | z-score [2] | z-score [3] | composite z-score [4] | z-score [5] | z-score [6] | z-score [7] | z-score [8] | z-score [9] | composite z-score [10] | composite z-score [11] | composite z-score (XIP peptide (Xip251-270)) | z-score [12] | z-score [13] | z-score [14] | z-score [15]
1 | O=C(NC1CC1)[C@@H]1c2ccccc2C(=O)N(Cc2ccccc2Cl)[C@H]1c1ccc(CO)cc1 | 0.382 | -2.09 (inactive) | -0.0621 (inactive) | -1.36 (inactive) | 0.994 (inactive) | -2.66 (inactive) | 1.28 (inactive) | 1.49 (inactive) | 0.69 | 0.0297 | 0.628 (inactive) | 0.119 | -0.46 | -2.23 (inactive) | -0.825 (inactive) | -1.13 (inactive)
2 | CC(=O)n1cc(C(O)C2C=CC3C(=O)N(c4ccccc4)C(=O)C3N2Nc2ccc([N+](=O)[O-])cc2)c2ccccc21 (stereo not given) | -0.768 | -0.199 (inactive) | -1.15 (inactive) | 0.835 (inactive) | 1.25 (inactive) | 0.241 (inactive) | -1.34 (inactive) | -0.885 (inactive) | -0.669 | -0.0391 | 1.15 (inactive) | 0.87 | -0.306 | -4.3 (inactive) | 0.541 (inactive) | -0.219 (inactive)
3 | C=C(CCCC)C(=O)CC[C@@H](OC(=O)c1ccccc1-c1ccccc1C(=O)O)c1ccc(OCCO)cc1 | -0.268 | -1.78 (inactive) | -0.276 (inactive) | -1.25 (inactive) | 0.956 (inactive) | -0.585 (inactive) | -0.0062 (inactive) | -0.297 (inactive) | 0.692 | -0.182 | 0.175 (inactive) | 0.602 | -2.46 | -5.5 (inactive) | 0.431 (inactive) | 0.362 (inactive)
4 | O=C1C[C@@](C(=O)NCCN2CCOCC2)(c2ccc([N+](=O)[O-])cc2)[C@@H](c2ccc(CO)cc2I)N1CC12CC3CC(CC(C3)C1)C2 | -5.11 | -12.9 (active) | -6.88 (inactive) | -0.227 (inactive) | 0.941 (inactive) | -21.4 (active) | -0.272 (inactive) | -0.305 (inactive) | -5.62 | -0.0095 | 0.634 (inactive) | 0.761 | -2.04 | -3.99 (inactive) | -0.894 (inactive) | -1.24 (inactive)
5 | COc1cc(COC(C)=O)ccc1OC(C)=O | 0.858 | -0.715 (inactive) | 0.101 (inactive) | -0.942 (inactive) | 0.317 (inactive) | -1.35 (inactive) | 1.17 (inactive) | 0.871 (inactive) | 0.614 | -0.269 | -0.603 (inactive) | 0.213 | 0.287 | 0.579 (inactive) | -1.08 (inactive) | -1.53 (inactive)
6 | CC(C)(C)OC(=O)CC[C@]1(C(=O)N2CCOCC2)N=C(c2ccc(OCCCO)cc2)O[C@H]1c1ccccc1N=[N+]=[N-] | 0.548 | -0.515 (inactive) | -0.095 (inactive) | -0.793 (inactive) | -0.0684 (inactive) | 0.207 (inactive) | 0.453 (inactive) | 0.314 (inactive) | 0.187 | 0.115 | 0.472 (inactive) | 0.472 | -2.28 | -5.38 (inactive) | -0.112 (inactive) | 0.0839 (inactive)
7 | CCCC[C@@H]1C[C@H]1[C@@H](NC(=O)c1ccccc1)c1ccc(C(=O)OC)cc1 | -0.186 | -1.61 (inactive) | -0.892 (inactive) | -0.265 (inactive) | 0.771 (inactive) | -0.75 (inactive) | -0.986 (inactive) | -0.885 (inactive) | 0.0845 | -0.0143 | -0.0225 (inactive) | 0.221 | -0.0079 | -3.64 (inactive) | 0.665 (inactive) | 0.454 (inactive)
8 | CC(C)N1C(=O)[C@@]2(Cc3ccccc31)c1ccccc1C(=O)N(Cc1ccccc1Cl)[C@H]2c1ccc(CO)cc1 | 1.07 | -1.87 (inactive) | 0.845 (inactive) | -4.26 (inactive) | 0.31 (inactive) | -1.6 (inactive) | 0.344 (inactive) | 0.659 (inactive) | 1.32 | 0.257 | -0.26 (inactive) | 0.388 | -0.113 | -0.978 (inactive) | -0.339 (inactive) | -0.458 (inactive)
9 | C=C(COC)C(=O)CC[C@@H](OC(C)=O)c1ccc(CO)o1 | -0.173 | 0.227 (inactive) | 0.145 (inactive) | -3.24 (inactive) | 0.838 (inactive) | -1.23 (inactive) | -0.216 (inactive) | -0.107 (inactive) | 0.0972 | 0.383 | 0.861 (inactive) | -0.0256 | 0.216 | -3.72 (inactive) | 0.293 (inactive) | 0.384 (inactive)
10 | C=CCOC(=O)[C@H]1[C@@H]2C(=O)O[C@@H](c3ccccc3)[C@@H](c3ccccc3)N2[C@@H](c2ccc(OCCOC(=O)[C@H]3C[C@H]4C(=O)N[C@@H](CCCCNC(C)=O)C(=O)N4[C@H]3c3cccc(OCCO)c3)cc2)[C@]12C(=O)Nc1ccccc12 | 0.514 | 0.922 (inactive) | 0.618 (inactive) | 0.592 (inactive) | 3.14 (inactive) | 1.29 (inactive) | 0.561 (inactive) | -0.581 (inactive) | 0.491 | -0.0338 | 0.899 (inactive) | 0.528 | -1.69 | -1.77 (inactive) | -0.843 (inactive) | -0.373 (inactive)
